This passage reports growth results from PubChem BioAssay (NCI).

SMILES strings stand for the structures. Compounds without any hit were thinned out: in the full panel of roughly 83,000, 20% have a hit.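 Interpretation: 100, growth as untreated; towards 0, rising growth inhibition; 0, no net growth; 0 to -100, cell death. Compounds scoring below 10 were considered active.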 Values without a mark were called inactive. Calls of active or inactive are those of the source.

Among the test systems are SR leukemia; RPMI-8226 leukemia; OVCAR-8 ovarian; OVCAR-5 ovarian; OVCAR-4 ovarian; SK-OV-3 ovarian; IGROV1 ovarian; OVCAR-3 ovarian; HS 578T breast; NCI/ADR-RES ovarian; T-47D breast; BT-549 breast; MDA-MB-435 melanoma; SW-620 colon; MCF7 breast; HCT-116 colon; HCC-2998 colon; KM12 colon.
Holding throughout (experiment): NCI-60 one-dose screen, 48 h (100 = growth as untreated, 0 = no growth, -100 = all killed)
Details in all cases: 10 µM unless noted

`COCCn1c(-c2csc(-c3cn(C)c4ccc(OC)cc34)n2)cc2cccnc21`: the growth in the assay with SR leukemia is 18.4%; with RPMI-8226 leukemia, 65.4%; in the assay on OVCAR-8 ovarian it was 59.7%; in the assay with OVCAR-5 ovarian it was 79.9%; in the assay with OVCAR-4 ovarian, 55.9%; in the assay on SK-OV-3 ovarian it was 65.2%. Besides, the growth was 94.5% with IGROV1 ovarian; 65.5% in the assay on OVCAR-3 ovarian; 58.5% in the assay with HS 578T breast; 46.4% in the assay with NCI/ADR-RES ovarian; 8.7% (active) in the assay with T-47D breast; 43.6% in the assay on BT-549 breast. Moreover, the growth in the assay with MDA-MB-435 melanoma is 74.5%; in the assay on SW-620 colon it was 15.1%; in the assay with MCF7 breast it was 47.5%; in the assay on HCT-116 colon it was 57.2%; in the assay on HCC-2998 colon, -3.8% (active); in the assay with KM12 colon it was 21.5%.
Regarding `CCS/C(Nc1ccccc1)=C(\C#N)C(=O)N/N=C/c1ccc(Cl)cc1Cl`, the growth in the assay on SR leukemia was 19.5%; in the assay with RPMI-8226 leukemia it was 9.68% (active); with OVCAR-8 ovarian, 28.6%; in the assay with OVCAR-5 ovarian it was 72.5%; in the assay on OVCAR-4 ovarian it was 56.5%; with SK-OV-3 ovarian, 15.5%. The growth in the assay with IGROV1 ovarian is 49.1%; with OVCAR-3 ovarian, 1.46% (active); in the assay on HS 578T breast, -6.44% (active); with NCI/ADR-RES ovarian it was 10.8%; in the assay on T-47D breast, 17.8%; in the assay with BT-549 breast, 45.4%. For the same molecule, the growth in the assay on MDA-MB-435 melanoma is -34.5% (active); in the assay with SW-620 colon, 18.6%; in the assay with MCF7 breast it was 19.3%; in the assay with HCT-116 colon, 17.5%; with HCC-2998 colon it was 48.4%; in the assay on KM12 colon, 28%.
`O=C1NCCC12CCN(c1c(Cl)cncc1-c1ccc(O)cc1)CC2`: the growth in the assay with SR leukemia was 94.3%; with RPMI-8226 leukemia it was 85.5%; with OVCAR-8 ovarian it was 89.1%; with OVCAR-5 ovarian, 83.6%; with OVCAR-4 ovarian it was 105%; in the assay with SK-OV-3 ovarian, 85.4%. Besides, the growth was 69.2% in the assay on IGROV1 ovarian; 104% in the assay with OVCAR-3 ovarian; 101% with HS 578T breast; 91.8% in the assay with NCI/ADR-RES ovarian; 93.7% in the assay with T-47D breast; 114% in the assay with BT-549 breast. Besides, the growth in the assay with MDA-MB-435 melanoma is 100%; in the assay with SW-620 colon it was 99.6%; with MCF7 breast, 95.4%; with HCT-116 colon it was 97.3%; in the assay with HCC-2998 colon it was 120%; in the assay with KM12 colon it was 105%.
`CC(C)(C)c1cc(-c2nc3ccc(N4CCN(S(C)(=O)=O)CC4)cc3[nH]2)cc(C(C)(C)C)c1O`: the growth in the assay on SR leukemia was 56.2%; in the assay with RPMI-8226 leukemia, 79.5%; in the assay on OVCAR-8 ovarian, 78.9%; with OVCAR-5 ovarian it was 105%; in the assay on OVCAR-4 ovarian it was 88.6%; in the assay on SK-OV-3 ovarian it was 79.5%. In addition, the growth with IGROV1 ovarian was 96.4%; with OVCAR-3 ovarian it was 98.8%; in the assay with HS 578T breast, 86.4%; in the assay on NCI/ADR-RES ovarian, 93.1%; in the assay with T-47D breast, 76.6%; with BT-549 breast it was 102%. Moreover, the growth in the assay on MDA-MB-435 melanoma is 94%; with SW-620 colon it was 97.2%; in the assay with MCF7 breast, 76.4%; with HCT-116 colon, 81.7%; in the assay on HCC-2998 colon, 103%; in the assay with KM12 colon it was 27.6%.
Consider `CCN(CC)CCCN1C(=O)c2c(c(C)c3c(oc4cc(O)ccc43)c2C)C1=O`, for which the growth in the assay with SR leukemia is 8.28% (active); in the assay with RPMI-8226 leukemia, -30% (active); with OVCAR-8 ovarian it was -39.4% (active); in the assay on OVCAR-5 ovarian, -77.2% (active); in the assay on OVCAR-4 ovarian, -50.2% (active); in the assay with SK-OV-3 ovarian it was 105%. Also, the growth in the assay with IGROV1 ovarian was -74.5% (active); in the assay on OVCAR-3 ovarian, 118%; in the assay on HS 578T breast, 101%; in the assay with NCI/ADR-RES ovarian it was -40.4% (active); in the assay with T-47D breast, 97.7%; in the assay with BT-549 breast, 94.8%. Further, the growth is -61.1% (active) in the assay with MDA-MB-435 melanoma; -36% (active) with SW-620 colon; -69.2% (active) with MCF7 breast; -76.4% (active) in the assay with HCT-116 colon; -88.9% (active) in the assay on HCC-2998 colon; -59.3% (active) with KM12 colon.
In the case of `CC(C)(C)n1cc(-c2ccnc(NCCNS(=O)(=O)c3cccc(F)c3)c2)c(-c2ccccc2)n1`, the growth in the assay on SR leukemia was 32.6%; with RPMI-8226 leukemia, 61%; with OVCAR-8 ovarian, 87.9%; in the assay on OVCAR-5 ovarian, 105%; in the assay on OVCAR-4 ovarian, 72.7%; in the assay with SK-OV-3 ovarian it was 102%. The growth in the assay on IGROV1 ovarian is 97.2%; in the assay on OVCAR-3 ovarian, 101%; in the assay on HS 578T breast it was 92.9%; in the assay on NCI/ADR-RES ovarian, 89.5%; in the assay with T-47D breast, 44.2%; in the assay on BT-549 breast, 93%. Further, the growth was 99.8% in the assay on MDA-MB-435 melanoma; 94.2% in the assay with SW-620 colon; 67.8% with MCF7 breast; 79% in the assay on HCT-116 colon; 91% with HCC-2998 colon; 93.5% with KM12 colon.
With `C[C@]12C=CC(=O)C=C1CCC1C2[C@@H](O)C[C@@]2(C)C1CC[C@]2(O)C(=O)COC(=O)CCC(=O)O` (some centres undefined), the growth is 98% in the assay on SR leukemia; 64.3% with RPMI-8226 leukemia; 91.3% in the assay on OVCAR-8 ovarian; 89.9% in the assay with OVCAR-5 ovarian; 98.4% in the assay with OVCAR-4 ovarian; 80.2% in the assay with SK-OV-3 ovarian. Besides, the growth is 102% in the assay on IGROV1 ovarian; 119% in the assay on OVCAR-3 ovarian; 119% with HS 578T breast; 92.1% in the assay with NCI/ADR-RES ovarian; 111% with T-47D breast; 89.7% in the assay with BT-549 breast. Also, the growth in the assay with MDA-MB-435 melanoma was 99.9%; in the assay with SW-620 colon, 105%; in the assay on MCF7 breast it was 96.5%; with HCT-116 colon it was 107%; with HCC-2998 colon, 110%; in the assay on KM12 colon, 109%.
As for `Fc1ccc(Nc2nc3nonc3nc2Nc2ccc(I)cc2)cc1`, the growth in the assay with SR leukemia is -4.09% (active); with RPMI-8226 leukemia it was -11.6% (active); with OVCAR-8 ovarian, 4.01% (active); with OVCAR-5 ovarian it was 37.5%; in the assay on OVCAR-4 ovarian, 17.8%; with SK-OV-3 ovarian, -24.5% (active). In addition, the growth was 23.2% in the assay on IGROV1 ovarian; 9.78% (active) in the assay with OVCAR-3 ovarian; 8.99% (active) in the assay with HS 578T breast; 4.92% (active) in the assay with NCI/ADR-RES ovarian; -26.7% (active) in the assay on T-47D breast; -6.04% (active) with BT-549 breast. Moreover, the growth with MDA-MB-435 melanoma was 4.78% (active); in the assay with SW-620 colon, 11.2%; in the assay on MCF7 breast, 1.98% (active); with HCT-116 colon, 3.42% (active); in the assay on HCC-2998 colon it was 9.77% (active); in the assay with KM12 colon, 2.12% (active).
